Holding throughout (assay): DAPPL (digital affinity profiling via proximity ligation, sequencing); 10 mM Tris-HCl pH 7.5, 50 mM NaCl, 1 mM DTT, 4% glycerol, room temperature, 30 min; GST-TFs on glutathione beads, 16-mer random dsDNA library, 0.1% formaldehyde crosslink after washing; high values mean tight binding
Common to all, as to conditions: protein: recombinant; tags: N-terminal GST; dsDNA, one strand shown

The target in one assay is T1, ELK1 (Homo sapiens, UniProt P19419 1-428).
T1 sequence: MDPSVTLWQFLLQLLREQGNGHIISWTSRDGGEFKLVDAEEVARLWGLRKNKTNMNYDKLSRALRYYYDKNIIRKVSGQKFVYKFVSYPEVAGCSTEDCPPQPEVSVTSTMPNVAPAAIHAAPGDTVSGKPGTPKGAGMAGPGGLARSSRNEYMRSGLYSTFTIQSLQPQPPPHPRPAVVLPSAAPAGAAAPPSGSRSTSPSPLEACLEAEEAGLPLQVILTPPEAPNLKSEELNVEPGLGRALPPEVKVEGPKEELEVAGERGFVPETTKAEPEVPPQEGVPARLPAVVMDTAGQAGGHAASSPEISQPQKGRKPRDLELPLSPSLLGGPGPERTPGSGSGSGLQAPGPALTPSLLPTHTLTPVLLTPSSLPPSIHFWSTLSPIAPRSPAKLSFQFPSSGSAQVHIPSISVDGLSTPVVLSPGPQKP
In short, it runs like this: (§1)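 GST fusions of human transcription factors were expressed in yeast and captured with glutathione beads. Once given DNA barcodes and pooled alongside a tag-only sample, they were incubated for 30 min at room temperature with 200 nmole of a random double-stranded 16-mer DNA library in Tris/NaCl/DTT/glycerol buffer, then washed, crosslinked (0.1% formaldehyde), proximity-ligated, PCR-amplified and sequenced on an Illumina NextSeq500. The binding signal of each hexamer is its read frequency for a factor divided by its frequency for the tag-only sample.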

A further assay deals with T2, GABPA (Homo sapiens, UniProt Q06546 1-454).
T2 sequence: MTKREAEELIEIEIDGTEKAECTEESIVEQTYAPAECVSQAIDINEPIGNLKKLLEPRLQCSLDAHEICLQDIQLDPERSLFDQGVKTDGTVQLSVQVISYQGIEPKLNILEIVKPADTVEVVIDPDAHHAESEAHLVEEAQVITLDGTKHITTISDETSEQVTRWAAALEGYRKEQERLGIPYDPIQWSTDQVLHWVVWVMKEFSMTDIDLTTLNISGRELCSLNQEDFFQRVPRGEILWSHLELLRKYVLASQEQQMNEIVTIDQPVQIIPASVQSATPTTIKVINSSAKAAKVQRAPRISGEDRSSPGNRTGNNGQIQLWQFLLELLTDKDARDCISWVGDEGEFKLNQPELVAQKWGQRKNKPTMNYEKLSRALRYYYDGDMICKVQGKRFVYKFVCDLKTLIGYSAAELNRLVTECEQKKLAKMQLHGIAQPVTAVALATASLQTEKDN
The gist of the method: as §1

A further assay addresses T3, ERG (Homo sapiens, UniProt P11308 1-479).
T3 sequence: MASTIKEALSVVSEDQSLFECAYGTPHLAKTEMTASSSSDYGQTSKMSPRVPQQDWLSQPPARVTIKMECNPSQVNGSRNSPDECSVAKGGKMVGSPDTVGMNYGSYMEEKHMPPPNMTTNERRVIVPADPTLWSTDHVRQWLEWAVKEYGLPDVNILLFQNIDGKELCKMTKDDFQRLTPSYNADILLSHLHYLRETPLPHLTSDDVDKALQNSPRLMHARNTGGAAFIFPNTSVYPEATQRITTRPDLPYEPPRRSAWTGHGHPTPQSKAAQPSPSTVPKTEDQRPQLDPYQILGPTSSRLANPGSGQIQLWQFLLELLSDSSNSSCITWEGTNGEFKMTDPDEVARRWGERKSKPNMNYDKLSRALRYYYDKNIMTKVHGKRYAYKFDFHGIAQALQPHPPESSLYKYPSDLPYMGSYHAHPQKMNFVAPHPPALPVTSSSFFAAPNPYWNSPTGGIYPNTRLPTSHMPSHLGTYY
The gist of the method: as §1

Another assay concerns the target ELF1 (Homo sapiens, UniProt P32519 1-619). In short, it runs like this: as §1
The next assay has as its target T4, EHF (Homo sapiens, UniProt Q9NZC4 1-300).
T4 sequence: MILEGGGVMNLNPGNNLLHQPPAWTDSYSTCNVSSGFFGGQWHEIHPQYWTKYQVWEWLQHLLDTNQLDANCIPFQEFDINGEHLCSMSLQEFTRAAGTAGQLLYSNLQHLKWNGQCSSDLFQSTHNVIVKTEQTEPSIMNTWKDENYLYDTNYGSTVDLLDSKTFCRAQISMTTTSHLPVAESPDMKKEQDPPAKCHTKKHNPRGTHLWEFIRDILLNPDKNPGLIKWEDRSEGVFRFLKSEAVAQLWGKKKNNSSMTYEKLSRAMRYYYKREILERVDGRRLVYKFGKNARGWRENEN
The gist of the method:
as §1

For the next assay, the target named is SPIB (Homo sapiens, UniProt Q01892 1-262). In short, it runs like this: as §1
Another assay deals with T5, FEV (Homo sapiens, UniProt Q99581 1-238).
T5 sequence: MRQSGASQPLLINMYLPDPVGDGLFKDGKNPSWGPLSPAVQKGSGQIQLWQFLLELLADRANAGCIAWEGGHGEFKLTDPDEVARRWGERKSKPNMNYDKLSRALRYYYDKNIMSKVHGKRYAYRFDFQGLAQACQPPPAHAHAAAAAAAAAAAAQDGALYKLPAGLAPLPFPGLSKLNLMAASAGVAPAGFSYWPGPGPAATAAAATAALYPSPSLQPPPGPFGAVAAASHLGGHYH
In short, it runs like this: as §1

For a further assay, the target named is ETV5 (Homo sapiens, UniProt P41161 1-510). The gist of the method:
as §1

For another assay, the target named is ELF4 (Homo sapiens, UniProt Q99607 1-663). The gist of the method: as §1
Another assay concerns the target T6, ETV2 (Homo sapiens, UniProt O00321 1-342).
T6 sequence: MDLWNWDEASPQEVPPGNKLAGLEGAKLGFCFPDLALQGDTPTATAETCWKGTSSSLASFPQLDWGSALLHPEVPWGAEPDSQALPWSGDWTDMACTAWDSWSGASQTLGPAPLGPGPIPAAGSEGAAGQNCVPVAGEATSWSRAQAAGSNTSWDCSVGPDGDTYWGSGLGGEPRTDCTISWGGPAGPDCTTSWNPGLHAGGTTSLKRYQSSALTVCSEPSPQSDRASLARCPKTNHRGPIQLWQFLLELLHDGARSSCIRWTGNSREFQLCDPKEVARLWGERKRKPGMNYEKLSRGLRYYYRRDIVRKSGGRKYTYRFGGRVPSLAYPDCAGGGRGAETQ
The gist of the method:
as §1

The target in a further assay is T7, ELF3 (Homo sapiens, UniProt P78545 1-371).
T7 sequence: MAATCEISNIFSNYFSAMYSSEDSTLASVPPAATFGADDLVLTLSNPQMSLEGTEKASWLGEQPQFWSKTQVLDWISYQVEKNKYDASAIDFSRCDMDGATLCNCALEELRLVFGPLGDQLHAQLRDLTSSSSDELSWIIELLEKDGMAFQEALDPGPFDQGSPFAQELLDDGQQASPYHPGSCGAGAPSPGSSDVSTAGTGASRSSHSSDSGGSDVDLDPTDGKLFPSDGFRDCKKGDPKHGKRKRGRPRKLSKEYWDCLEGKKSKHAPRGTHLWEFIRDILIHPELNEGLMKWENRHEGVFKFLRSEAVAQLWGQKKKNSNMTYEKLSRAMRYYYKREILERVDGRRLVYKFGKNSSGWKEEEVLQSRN
The gist of the method:
as §1

A further assay has as its target ETV1 (Homo sapiens, UniProt P50549 1-477). The gist of the method: as §1
A further assay has as its target T8, ERF (Homo sapiens, UniProt P50548 1-548).
T8 sequence: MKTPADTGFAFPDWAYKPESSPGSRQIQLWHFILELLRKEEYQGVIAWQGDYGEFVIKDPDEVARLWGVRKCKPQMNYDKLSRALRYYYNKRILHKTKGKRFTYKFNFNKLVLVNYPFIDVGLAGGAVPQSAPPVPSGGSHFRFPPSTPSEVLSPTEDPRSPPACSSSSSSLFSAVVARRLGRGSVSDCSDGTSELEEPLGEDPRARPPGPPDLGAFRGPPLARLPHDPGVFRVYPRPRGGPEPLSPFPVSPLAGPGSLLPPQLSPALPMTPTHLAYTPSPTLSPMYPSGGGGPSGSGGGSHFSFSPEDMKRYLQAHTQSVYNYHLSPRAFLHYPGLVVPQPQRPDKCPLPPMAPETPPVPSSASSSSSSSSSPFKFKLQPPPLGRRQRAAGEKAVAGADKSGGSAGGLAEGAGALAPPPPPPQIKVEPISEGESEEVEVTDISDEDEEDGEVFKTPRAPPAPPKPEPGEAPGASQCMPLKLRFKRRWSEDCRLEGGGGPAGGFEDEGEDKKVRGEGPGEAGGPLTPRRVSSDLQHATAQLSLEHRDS
In short, it runs like this: as §1

The target of another assay is T9, ETV3L (Homo sapiens, UniProt Q6ZN32 1-361).
T9 sequence: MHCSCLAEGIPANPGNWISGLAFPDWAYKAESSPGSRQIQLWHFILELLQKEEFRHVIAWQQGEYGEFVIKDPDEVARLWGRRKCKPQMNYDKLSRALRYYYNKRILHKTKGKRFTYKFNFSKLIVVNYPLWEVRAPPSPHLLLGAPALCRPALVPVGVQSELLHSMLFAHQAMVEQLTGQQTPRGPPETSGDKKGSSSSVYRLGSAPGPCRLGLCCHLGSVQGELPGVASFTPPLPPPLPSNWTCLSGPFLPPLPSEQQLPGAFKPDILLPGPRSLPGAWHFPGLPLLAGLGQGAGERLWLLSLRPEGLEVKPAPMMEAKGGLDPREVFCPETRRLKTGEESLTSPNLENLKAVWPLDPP
In short, it runs like this: as §1

The next assay concerns the target T10, ETS2 (Homo sapiens, UniProt P15036 1-469).
T10 sequence: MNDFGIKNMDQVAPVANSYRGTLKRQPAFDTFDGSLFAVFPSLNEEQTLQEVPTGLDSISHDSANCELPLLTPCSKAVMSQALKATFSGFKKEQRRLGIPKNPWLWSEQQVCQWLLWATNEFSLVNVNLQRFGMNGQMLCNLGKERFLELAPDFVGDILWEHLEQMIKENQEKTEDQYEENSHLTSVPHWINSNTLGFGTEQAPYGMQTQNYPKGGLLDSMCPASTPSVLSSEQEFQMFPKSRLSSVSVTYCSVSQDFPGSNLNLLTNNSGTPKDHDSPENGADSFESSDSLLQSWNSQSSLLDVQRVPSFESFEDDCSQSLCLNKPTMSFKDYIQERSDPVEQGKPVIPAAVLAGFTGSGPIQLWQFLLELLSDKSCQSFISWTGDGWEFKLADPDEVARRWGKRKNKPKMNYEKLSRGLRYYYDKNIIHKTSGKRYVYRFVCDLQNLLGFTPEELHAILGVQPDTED
In short, it runs like this:
as §1

A further assay has as its target T11, SPDEF (Homo sapiens, UniProt O95238 1-335).
T11 sequence: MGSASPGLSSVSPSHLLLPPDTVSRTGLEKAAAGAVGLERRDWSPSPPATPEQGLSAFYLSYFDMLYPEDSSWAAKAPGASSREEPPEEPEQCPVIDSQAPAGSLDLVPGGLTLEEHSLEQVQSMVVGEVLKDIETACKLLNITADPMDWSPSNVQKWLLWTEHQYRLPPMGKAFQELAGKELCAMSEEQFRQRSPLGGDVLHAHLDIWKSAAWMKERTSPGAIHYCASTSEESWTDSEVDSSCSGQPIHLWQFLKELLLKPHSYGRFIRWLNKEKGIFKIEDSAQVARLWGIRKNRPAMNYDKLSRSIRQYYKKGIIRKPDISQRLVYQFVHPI
The gist of the method:
as §1

The next assay addresses T12, ETV7 (Homo sapiens, UniProt Q9Y603 1-341).
T12 sequence: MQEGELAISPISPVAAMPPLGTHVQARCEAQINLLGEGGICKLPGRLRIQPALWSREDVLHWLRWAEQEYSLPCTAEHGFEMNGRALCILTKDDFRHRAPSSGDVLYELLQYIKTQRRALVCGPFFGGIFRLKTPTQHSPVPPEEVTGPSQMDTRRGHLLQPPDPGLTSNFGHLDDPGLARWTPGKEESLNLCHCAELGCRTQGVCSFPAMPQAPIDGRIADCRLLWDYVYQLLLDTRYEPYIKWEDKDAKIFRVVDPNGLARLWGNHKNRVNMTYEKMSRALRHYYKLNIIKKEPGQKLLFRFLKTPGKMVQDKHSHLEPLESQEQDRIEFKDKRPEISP
The gist of the method:
as §1

The target of another assay is T13, ETV3 (Homo sapiens, UniProt P41162-2 1-143).
T13 sequence: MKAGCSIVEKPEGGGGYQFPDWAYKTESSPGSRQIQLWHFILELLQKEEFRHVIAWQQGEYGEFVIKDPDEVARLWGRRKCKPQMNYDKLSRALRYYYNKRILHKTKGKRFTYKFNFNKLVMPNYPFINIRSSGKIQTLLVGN
In short, it runs like this: as §1

For the next assay, the target named is ETV6 (Homo sapiens, UniProt P41212 1-452). The gist of the method: as §1
Chain of ETV6 (P41212 whole entry): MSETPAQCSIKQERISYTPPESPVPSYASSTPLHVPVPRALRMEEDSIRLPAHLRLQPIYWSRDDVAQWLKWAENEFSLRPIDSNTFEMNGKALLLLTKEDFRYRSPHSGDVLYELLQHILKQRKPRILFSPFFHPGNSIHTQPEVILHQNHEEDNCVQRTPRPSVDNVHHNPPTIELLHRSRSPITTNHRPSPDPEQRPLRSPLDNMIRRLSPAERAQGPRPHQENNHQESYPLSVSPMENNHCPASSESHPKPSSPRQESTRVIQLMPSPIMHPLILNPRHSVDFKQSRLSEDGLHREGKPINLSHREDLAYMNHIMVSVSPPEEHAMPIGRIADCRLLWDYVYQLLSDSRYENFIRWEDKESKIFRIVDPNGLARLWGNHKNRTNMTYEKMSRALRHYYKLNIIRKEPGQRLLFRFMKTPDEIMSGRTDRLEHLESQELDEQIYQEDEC

Chain of SPIB (Q01892 whole entry): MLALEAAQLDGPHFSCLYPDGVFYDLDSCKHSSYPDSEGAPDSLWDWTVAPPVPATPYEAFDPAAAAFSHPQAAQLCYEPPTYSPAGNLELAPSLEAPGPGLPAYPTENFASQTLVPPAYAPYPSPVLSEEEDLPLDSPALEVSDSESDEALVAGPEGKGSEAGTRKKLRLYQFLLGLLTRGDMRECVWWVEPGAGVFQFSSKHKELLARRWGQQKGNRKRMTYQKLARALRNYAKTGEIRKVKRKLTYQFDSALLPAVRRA
Chain of ELF4 (Q99607 whole entry): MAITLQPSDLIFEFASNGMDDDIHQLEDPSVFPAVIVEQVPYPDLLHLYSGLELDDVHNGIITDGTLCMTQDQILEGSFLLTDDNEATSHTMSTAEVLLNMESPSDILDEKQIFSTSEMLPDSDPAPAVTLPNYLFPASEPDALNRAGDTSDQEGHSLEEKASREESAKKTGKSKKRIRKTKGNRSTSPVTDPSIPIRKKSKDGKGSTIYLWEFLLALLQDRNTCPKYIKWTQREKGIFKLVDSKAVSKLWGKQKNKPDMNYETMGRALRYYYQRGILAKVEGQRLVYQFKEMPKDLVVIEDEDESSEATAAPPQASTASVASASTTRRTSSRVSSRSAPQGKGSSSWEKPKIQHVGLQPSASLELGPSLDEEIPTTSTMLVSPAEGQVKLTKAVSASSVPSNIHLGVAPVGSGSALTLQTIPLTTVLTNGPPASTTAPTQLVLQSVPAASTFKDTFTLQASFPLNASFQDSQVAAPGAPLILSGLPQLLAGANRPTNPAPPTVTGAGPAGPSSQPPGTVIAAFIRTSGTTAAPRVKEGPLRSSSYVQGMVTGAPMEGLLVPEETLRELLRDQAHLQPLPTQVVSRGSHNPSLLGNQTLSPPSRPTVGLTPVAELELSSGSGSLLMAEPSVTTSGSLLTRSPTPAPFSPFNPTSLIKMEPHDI
Chain of ETV5 (P41161 whole entry): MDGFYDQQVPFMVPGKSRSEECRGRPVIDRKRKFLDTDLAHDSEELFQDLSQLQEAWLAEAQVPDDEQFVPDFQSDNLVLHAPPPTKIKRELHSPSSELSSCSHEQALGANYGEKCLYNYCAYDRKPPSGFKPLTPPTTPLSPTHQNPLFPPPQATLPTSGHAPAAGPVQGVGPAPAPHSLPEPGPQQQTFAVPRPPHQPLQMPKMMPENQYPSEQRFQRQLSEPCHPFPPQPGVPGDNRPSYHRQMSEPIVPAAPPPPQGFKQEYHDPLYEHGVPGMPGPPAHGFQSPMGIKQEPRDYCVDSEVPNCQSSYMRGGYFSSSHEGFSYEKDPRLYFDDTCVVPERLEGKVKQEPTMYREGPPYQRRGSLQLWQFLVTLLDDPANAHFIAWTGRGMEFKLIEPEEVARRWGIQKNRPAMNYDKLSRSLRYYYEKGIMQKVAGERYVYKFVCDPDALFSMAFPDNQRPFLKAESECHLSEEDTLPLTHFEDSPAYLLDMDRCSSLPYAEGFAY
Chain of ETV1 (P50549 whole entry): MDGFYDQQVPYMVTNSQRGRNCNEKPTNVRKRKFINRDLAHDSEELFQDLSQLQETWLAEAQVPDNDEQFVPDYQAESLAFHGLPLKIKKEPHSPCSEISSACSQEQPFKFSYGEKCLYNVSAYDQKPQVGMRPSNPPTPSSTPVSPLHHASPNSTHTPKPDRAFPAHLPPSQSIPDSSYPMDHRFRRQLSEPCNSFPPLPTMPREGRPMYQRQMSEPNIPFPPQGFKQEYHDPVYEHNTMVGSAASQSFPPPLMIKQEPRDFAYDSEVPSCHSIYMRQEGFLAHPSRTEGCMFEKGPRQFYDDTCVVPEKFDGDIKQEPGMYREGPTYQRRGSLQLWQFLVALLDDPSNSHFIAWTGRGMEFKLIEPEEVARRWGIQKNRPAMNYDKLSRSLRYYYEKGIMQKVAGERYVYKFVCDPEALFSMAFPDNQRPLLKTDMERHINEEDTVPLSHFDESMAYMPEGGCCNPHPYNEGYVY
Chain of ELF1 (P32519 whole entry): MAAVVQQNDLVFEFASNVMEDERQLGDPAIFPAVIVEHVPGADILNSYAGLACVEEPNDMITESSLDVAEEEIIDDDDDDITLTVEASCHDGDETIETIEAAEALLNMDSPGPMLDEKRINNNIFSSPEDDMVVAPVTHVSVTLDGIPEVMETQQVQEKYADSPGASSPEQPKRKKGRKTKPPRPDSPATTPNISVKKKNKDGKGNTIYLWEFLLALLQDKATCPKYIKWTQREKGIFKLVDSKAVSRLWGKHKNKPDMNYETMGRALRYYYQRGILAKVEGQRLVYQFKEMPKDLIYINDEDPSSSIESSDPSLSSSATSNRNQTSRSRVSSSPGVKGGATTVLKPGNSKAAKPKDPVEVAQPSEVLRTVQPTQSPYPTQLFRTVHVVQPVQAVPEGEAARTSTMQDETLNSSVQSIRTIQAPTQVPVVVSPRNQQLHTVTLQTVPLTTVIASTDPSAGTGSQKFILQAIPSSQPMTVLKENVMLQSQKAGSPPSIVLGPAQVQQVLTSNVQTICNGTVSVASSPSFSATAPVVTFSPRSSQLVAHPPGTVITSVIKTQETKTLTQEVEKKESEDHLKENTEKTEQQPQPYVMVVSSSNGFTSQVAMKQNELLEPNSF

On to CCCGTC, for which the binding signal was 1.1 fold enrichment (6-mer frequency, TF over GST control) in the assay with ELK1; 1.01 fold enrichment (6-mer frequency, TF over GST control) with GABPA; 1.1 fold enrichment (6-mer frequency, TF over GST control) with ERG; 1.13 fold enrichment (6-mer frequency, TF over GST control) with ELF1; 1.09 fold enrichment (6-mer frequency, TF over GST control) with EHF; 1.05 fold enrichment (6-mer frequency, TF over GST control) with SPIB. Besides, the binding signal is 1.09 fold enrichment (6-mer frequency, TF over GST control) in the assay with FEV; 1.08 fold enrichment (6-mer frequency, TF over GST control) in the assay with ETV5; 1.07 fold enrichment (6-mer frequency, TF over GST control) in the assay with ELF4; 1.32 fold enrichment (6-mer frequency, TF over GST control) in the assay with ETV2; 1.03 fold enrichment (6-mer frequency, TF over GST control) in the assay with ELF3; 1.1 fold enrichment (6-mer frequency, TF over GST control) with ETV1. Further, the binding signal was 1.14 fold enrichment (6-mer frequency, TF over GST control) with ERF; 1 fold enrichment (6-mer frequency, TF over GST control) with ETV3L; 1.04 fold enrichment (6-mer frequency, TF over GST control) with ETS2; 1.12 fold enrichment (6-mer frequency, TF over GST control) with SPDEF; 1.16 fold enrichment (6-mer frequency, TF over GST control) with ETV7; 1.03 fold enrichment (6-mer frequency, TF over GST control) in the assay with ETV3. Further, the binding signal with ETV6 was 1.07 fold enrichment (6-mer frequency, TF over GST control).

The record behind these values is publication PMC7862700, “An all-to-all approach to the identification of sequence-specific readers for epigenetic DNA modifications on cytosine”.
